The full list was thinned out, with hits kept by preference.
GALK inhibitor: qHTS Assay for Inhibitors of Human Galactokinase (GALK); Potency, µM (series often up to 57.5 µM), inactives show at the highest dose activity change, negative = inhibition, usual class: inhibitors; Purified GALK, Kinase-Glo residual ATP luminescence; AID 1868, 2009; hit rate 0.007% among 270,000; note: potency is the fitted concentration of half-maximal effect
Target sequence (P51570 whole entry, looked up): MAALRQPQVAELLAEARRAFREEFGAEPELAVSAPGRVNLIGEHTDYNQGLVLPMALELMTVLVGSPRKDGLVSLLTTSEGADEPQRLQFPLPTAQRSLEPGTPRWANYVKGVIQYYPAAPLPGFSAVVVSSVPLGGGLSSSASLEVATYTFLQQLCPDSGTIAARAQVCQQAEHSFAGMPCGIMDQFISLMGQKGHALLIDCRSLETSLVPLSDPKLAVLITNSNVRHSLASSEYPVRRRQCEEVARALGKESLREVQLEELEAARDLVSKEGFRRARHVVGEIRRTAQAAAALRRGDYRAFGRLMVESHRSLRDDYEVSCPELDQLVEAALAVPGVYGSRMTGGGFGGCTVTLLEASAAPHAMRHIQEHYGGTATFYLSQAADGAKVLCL
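Luminescence from leftover ATP (Ultra-Glo luciferase/luciferin) served as read-out after a 1 h room-temperature reaction of 5 nM GALK with 35 uM ATP and 100 uM galactose.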
Eya2 phos inh: qHTS Assay for Inhibitors of the Phosphatase Activity of Eya2; Protein phosphatase EYA2 (Homo sapiens), O00167; recombinant Eya2, OMFP fluorescence dephosphorylation (OMFP is methylfluorescein phosphate); Potency, µM (titrated, usually from 76.9 µM), without a hit: top-dose activity, negative = inhibition, most hits filed as inhibitors; hit rate 0.006% among 330,000; note: potency is the fitted concentration of half-maximal effect
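Eya2 (0.2 uM) preincubated 10 min at ambient with compound, then OMFP substrate added at 50 uM; 10 min reaction in 50 mM HEPES pH 7.5, 50 mM NaCl, 5 uM MgCl2, 0.05% BSA, 1 mM DTT. Fluorescence read at Ex 485/Em 525 nm.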
KDM4E inh: qHTS Assay for Inhibitors of Human Jumonji Domain Containing 2E (JMJD2E) | Potency, µM (highest dose often 57.1 µM), for the others: top-dose activity change, negative = inhibition, most hits filed as inhibitors | JMJD2E catalytic domain, FDH-coupled NADH fluorescence (FDH is formaldehyde dehydrogenase) | Lysine-specific demethylase 4E (Homo sapiens), B2RXH2 | hit rate 1.6% among 230,000; active = well fitted inhibition curve with a large enough effect, not every such curve was filed as active; inconclusive = small, poorly fitted or top-dose-only effect, or another doubt; inactive = no such curve, though single readings can be large or run the other way;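 note: potency is the fitted concentration of half-maximal effect; 0% = wells with enzyme and -100% = buffer wells without enzyme; nearly all actives have a fitted effect of over 50% in size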
Six1-Eya2 blk: qHTS Assay for Inhibitors of the Six1/Eya2 Interaction | AID 651725, 2012 | Homeobox protein SIX1 (Homo sapiens) + Protein phosphatase EYA2 (Homo sapiens), … | AlphaScreen GST-Six1/His-Eya2 binding, biochemical; active compounds read low | hit rate 0.56% among 360,000 | activity change, % (concentration not given with the values); in the data active = activity change below about -65%; inconclusive = mostly about -30% to -63%
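Homogeneous AlphaScreen proximity assay pairing GST-Six1 with His-tagged Eya2 (added as 5X mix: 250 nM and 500 nM) in 50 mM Tris pH 8.0, 300 mM NaCl, 1 mM TCEP. Glutathione donor and nickel acceptor beads; 1 h, 37 °C, dark.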
Anesthetic bind: qHTS Assay for Identification of Novel General Anesthetics; Ferritin light chain (Equus caballus), P02791; hit rate 0.074% among 350,000; apoferritin/1-aminoanthracene competitive binding, fluorescence; AID 485281, 2010; Potency, µM (highest dose often 77.5 µM), for the others: top-dose activity change, negative = displacement, most hits filed as inhibitors; note: potency is the fitted concentration of half-maximal effect; nearly all actives have a fitted effect of over 20% in size
Target sequence (P02791 2-175 limits assumed): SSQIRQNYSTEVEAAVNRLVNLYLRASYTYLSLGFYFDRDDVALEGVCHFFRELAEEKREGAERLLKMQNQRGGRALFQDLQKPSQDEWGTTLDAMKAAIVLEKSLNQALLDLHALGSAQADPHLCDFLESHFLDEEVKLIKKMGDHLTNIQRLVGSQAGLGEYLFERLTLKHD
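Steps: apoferritin (10 uM) was premixed with half-saturated 1-AMA in PBS, compounds were pin-transferred, plates stood 10 min at room temperature, fluorescence was read at 380/535 nm, and curves were fitted with a Hill equation.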
CtBP-E1A blk: qHTS Assay for Inhibitors of the CtBP/E1A Interaction. activity change, % (no concentration beside the values). hit rate 0.49% among 340,000. CtBP / adenovirus E1A interaction (AlphaScreen). AID 651724, 2012. AlphaScreen GST-E1A/His-CtBP binding, 1536-well; active compounds read low; in the data active = activity change below about -65%; inconclusive = mostly about -30% to -63%
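Steps: dispense buffer (Tris pH 8.0, NaCl 300 mM, TCEP 1 mM, BSA, Tween 20); add 5X protein mix (GST-E1A, His-CtBP, 125 nM each); pin 23 nL compound; 2 h at 37 °C, dark; add 5X beads (50 ug/mL); 1 h; read.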
An asterisk follows results filed as active; ? = inconclusive; · = no result shown; [ ] = another dose, or the depositor's remark. Unless noted, calls come from the whole dose curve; as a rule, active = well fitted curve in the direction sought with a large enough effect; inconclusive = small, poorly fitted or top-dose-only effect, or another doubt; inactive = no such curve, though single readings can be large; an effect the other way counts as inactive or inconclusive. Unless noted, % is set by controls: 0 for no effect and ±100 for the full control effect.

SMILES	GALK inhibitor	Eya2 phos inh	KDM4E inh	Six1-Eya2 blk	Anesthetic bind	CtBP-E1A blk
Cc1ccc(/C=N/NS(=O)(=O)c2ccc([N+](=O)[O-])cc2)o1	3%	4%	12%	3	-6%	4
Cc1ccc(-c2oc3ccccc3c(=O)c2O)cc1	0%	-18%	-22%	5	-6%	12
Cc1cc(O)c(C)c2c1CC[C@H]1[C@H](C)C(=O)O[C@H]21	·	·	0%	·	·	·
Cc1ccccc1-c1nn2c(=O)cc(CN3CCN(S(=O)(=O)c4ccc(Cl)cc4)CC3)nc2s1	·	·	·	·	-4%	·
COC(=O)C1C2CC3c4[nH]c5cc(OC)ccc5c4CCN3CC2CC(OC(=O)c2cc(OC)c(OC)c(OC)c2)C1OC (stereo not given)	·	·	20µM*	·	·	·
O=C(Nn1cc(C(=O)Nc2ccc(F)cc2F)c2ccccc2c1=O)c1cnccn1	0%	-24%	?	-72*	-9%	?
O=c1nc(N/N=C/c2c[nH]c3ccccc23)cn[nH]1	·	-9%	-5%	-78*	-12%	-86*
C=CCN(c1ccccc1)S(=O)(=O)c1cccc(C(=O)Nc2nc3ccccc3[nH]2)c1	0%	-16%	28µM*	-11	-5%	-11
COc1ccc(S(=O)(=O)c2c(O)c3ccc(C(=O)Nc4ccccc4F)cc3[nH]c2=O)cc1	6%	14%	·	?	-4%	-24
COC(=O)c1ccc2cc(OC)c(OC)cc2c1	·	·	·	-2	·	0
CCOc1ccc2c(c1)-c1c(ssc1=S)C(C)(C)N2C	-1%	-6%	6%	?	?	-71*
CCOc1ccc(N(C)S(=O)(=O)c2ccc3c(c2)C(C)(C)C(=O)N3C)cc1	·	·	·	·	-5%	·
CCOC(=O)C(C)N1C(=O)S/C(=C\c2ccc(-c3ccccc3C(=O)O)o2)C1=O (stereo not given)	·	4%	·	?	45%	·
CCOc1ccc(Nc2cc(C)nc(-n3nc(C)cc3C)n2)cc1	0%	-1%	6%	-68*	-14%	-79*
CCN(C(=O)COC(=O)/C=C/c1cnc2ccccc2n1)c1ccccc1	10%	1%	-2%	0	-9%	-25
CC1=Nc2cccc3cccc(c23)N1	-1%	-5%	-16%	-30	-15%	?
CN(C)c1ccc(C=C2C=Cc3ccccc32)cc1	·	·	·	-71*	·	-4
O=C1NC(=O)C(Cc2ccc(OCCN3COc4ccccc4C3=O)cc2)S1 (stereo not given)	·	·	·	·	-11%	·
O=c1c(OC2OC(CO)C(O)C(O)C2OC2OC(CO)C(O)C(O)C2OC2OC(CO)C(O)C(O)C2O)c(-c2ccc(O)c(O)c2)oc2cc(O)cc(O)c12 (stereo not given)	0%	15%	14µM*	-5	-7%	-1
CCC1CCC(C(=O)NC(C(=O)Nc2cccc(OC)c2)C(C)C)CC1 (stereo not given)	·	·	·	·	-16%	·
COc1cc(NC(=O)c2cccs2)c(OC)cc1NC(=O)CCC(=O)Nc1ccc2ncccc2c1	-3%	1%	?	-69*	135%	·
C/C(=C\CO)CCO	·	·	-6%	·	·	·
CCCC[C@H](NC(=O)[C@H](CO)NC(=O)[C@H](Cc1ccc(O)cc1)NC(=O)[C@H](CO)NC(C)=O)C(=O)N[C@@H](CCC(=O)O)C(=O)N[C@@H](Cc1cnc[nH]1)C(=O)N[C@H](Cc1ccccc1)C(=O)N[C@@H](CCCNC(=N)N)C(=O)N[C@@H](Cc1c[nH]c2ccccc12)C(=O)NCC(=O)N[C@@H](CCCCN)C(=O)N1CCC[C@H]1C(=O)N[C@H](C(N)=O)C(C)C	·	·	·	·	4%	·
O=C(O)c1ccc(S(=O)(=O)/N=C2\C=C(Nc3ccccc3F)C(=O)c3ccccc32)cc1	?	-15%	·	?	-14%	-76*
O=C(Oc1ccc2c(c1)OCC2=O)c1ccc(Cl)cc1	-2%	6%	-2%	-66*	-1%	-14
SMILES	GALK inhibitor	Eya2 phos inh	KDM4E inh	Six1-Eya2 blk	Anesthetic bind	CtBP-E1A blk
O=C(CSc1n[nH]c(-c2ccccn2)n1)Nc1ccc(F)cc1	6%	-7%	·	?	3%	-95*
COc1cc([N+](=O)[O-])cc(/C=N/NC(=O)CC#N)c1O	-1%	-21%	?	·	-16%	·
N#CCC(N)=C(C#N)C#N	0%	0%	7.9µM*	-26	10%	-18
Cc1nn(C)c2c1c(-c1ccccc1)cc(=O)n2Cc1ccc(Cl)cc1	·	·	·	·	32%	·
COc1ccccc1N(CC(=O)N/N=C/c1c(O)ccc2ccccc12)S(C)(=O)=O	1%	-3%	?	-71*	-4%	?
CC1=C/C(=C(/c2cc(C)c(O)c(Br)c2)c2ccccc2S(=O)(=O)O)C=C(Br)C1=O	0%	-1%	·	-73*	0%	-69*
COc1ccc(C(=O)NCc2ccc3c(c2)OCO3)cc1	9%	18%	-19%	-5	-12%	4
Cc1cc2oc(=O)cc(-c3ccccc3)c2c(C)c1-c1sccc1C=O	·	·	·	·	-23%[110 µM]	·
Cc1c(C(=O)N(Cc2ccccc2F)C2CCS(=O)(=O)C2)oc2ccc(F)cc12 (stereo not given)	·	·	·	·	-7%	·
COc1ccccc1N=Nc1ccc(O)c2ncccc12	6%	4%	·	-70*	-4%	·
Cc1cc(C)nc(NS(=O)(=O)c2ccc(N/C=C/C(=O)c3ccc(Cl)cc3)cc2)n1	1%	-23%	22µM*	0	6%	-1
CC(=O)N1CN(Cc2ccccn2)Cc2c1sc1c2CCCC1	-2%	-15%	-24%	-74*	-3%	?
COc1cccc(/C=N/NC(=O)CC2C(=O)NN=C2C)c1O (stereo not given)	2%	12%	8.9µM*	?	-13%	?
COC1=C(Nc2ccccc2)C(=O)c2ccccc2C1=O	3%	-6%	4%	-83*	3%	-67*
COc1cc(CNc2ccc(N3CCCC3)cc2)ccc1OCc1ccccc1	-6%	-13%	6.3µM*	?	-6%	?
O=C(NC(=S)NNC(=O)c1ccc(Cl)cc1Cl)c1cccnc1	0%	2%	-7%	0	-8%	-10
CCCCC(=O)N/N=C/c1ccc(Sc2cccc3cccnc23)o1	1%	?	-2%	-80*	?	-88*
Cc1cc(-c2nnc3n2N=C(c2ccc(-c4ccccc4)cc2)CS3)n[nH]1	3%	10%	-9%	-72*	-21%	-69*
c1cc2c3c(cccc3c1)NC1(CCC3(CC1)Nc1cccc4cccc(c14)N3)N2	0%	-5%	?	?	1%	·
NC(=S)N=Nc1c(O)cc(O)c2[nH]c(=O)ccc12	·	·	·	-85*	·	-3
N#Cc1nc(-c2ccc(OCc3ccccc3Cl)cc2)oc1NCCCn1ccnc1	-3%	-6%	3.2µM*	·	-7%	·
